The target of test [1] is Tumor necrosis factor receptor superfamily member 10B (Homo sapiens) (UniProt O14763). The test is described as follows: viability loss of caspase-8 NB7 cells with TRAIL – with/without TRAIL, luminescence panel, confirmation (AID 651596). Particulars: NB7 neuroblastoma + caspase-8, TRAIL sensitization, NB7 Caspase-8, with TRAIL, mean of runs, at 10 µM, stronger effect = higher value.

Assay in test [2]: as above
Particulars: NB7 neuroblastoma + caspase-8, without TRAIL, NB7 Caspase-8, without TRAIL, mean of runs, at 10 µM.

In PubChem BioAssay one finds activity data, which are given here for 47 compounds.

Chain of Tumor necrosis factor receptor superfamily member 10B (Homo sapiens) (O14763 whole entry, looked up): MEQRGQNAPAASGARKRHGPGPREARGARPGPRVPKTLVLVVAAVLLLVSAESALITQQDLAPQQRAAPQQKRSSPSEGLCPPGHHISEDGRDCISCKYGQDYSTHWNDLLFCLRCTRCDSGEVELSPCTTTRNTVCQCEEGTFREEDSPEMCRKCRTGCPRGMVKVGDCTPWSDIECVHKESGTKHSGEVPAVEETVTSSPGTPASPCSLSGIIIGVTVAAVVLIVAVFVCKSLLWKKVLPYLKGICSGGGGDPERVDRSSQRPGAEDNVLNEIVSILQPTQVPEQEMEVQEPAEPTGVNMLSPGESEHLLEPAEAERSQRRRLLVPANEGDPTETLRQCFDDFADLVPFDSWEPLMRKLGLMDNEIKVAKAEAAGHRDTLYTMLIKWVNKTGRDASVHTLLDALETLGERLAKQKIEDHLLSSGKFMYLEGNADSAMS

Take `Fc1cccc(CSc2nc3ccncc3[nH]2)c1`: the results for the activity in test [1] and in test [2] were 55.2% and 54.4%, respectively.
In the case of `CCN1CCN(CCCNC(=O)c2ccc3c(c2)NC(=O)/C(=C\c2cccc(C)c2)S3)CC1`, the values for the activity in test [1] and in test [2] were 41.4% and 89.2%, respectively.
`Cc1cccc(NC(=O)c2cnc3ccccn3c2=O)c1`: the activity came to 69% in test [1] and 62.9% in test [2].
Turning to `COc1ccc(-c2cc(=O)c3ccccc3s2)cc1`, the activity in test [1] amounted to 61.2%; in test [2], 62%.
For the compound `Cc1ccc(C2=Nc3ccccc3N=C(C(Cl)Cl)C2)cc1`, the activity amounted to 7.3% in test [1] and 6.45% in test [2].
In the case of `CSc1ccc(/C=N/NC(=O)c2cccc(O)c2)cc1`, the activity in test [1] came out at 78.8%; in test [2], 71%.
The corresponding values for `COc1ccc(CCNc2cc(N3CCN(C(=O)c4ccccc4F)CC3)ccc2[N+](=O)[O-])cc1OC` are 73.7% and 64.7%.
Consider `CC(C)C[C@H]1CNC(=S)N1C[C@H]1CCCN1C[C@H](Cc1ccccc1)N1C[C@H](Cc2ccc(O)cc2)N(CC2CCCCC2)C1=S`, for which the activity in test [1] was -0.175%; in test [2], -1.23%.
As for `Cc1ccc(NC(=O)CSc2nn(-c3ccccc3)c(=S)s2)cc1S(=O)(=O)N(C)C`, the activity in test [1] is 22.1%; in test [2], 17.6%.
For the compound `COc1ccc(-c2ccc(NC(=O)c3ccco3)cc2)nn1`, the figures for the activity in test [1] and in test [2] were 91% and 89.9%, respectively.
In the same order, the values of `COc1ccc(C2CC(c3cccs3)=NN2C(=O)CCl)cc1OC` (centres undefined) are 98.7% and 98.7%.
As to `C/C(=N\NC(=O)c1ccc(F)cc1)c1ccccn1`, the activity in test [1] came out at 44.9%; in test [2] it was 61.7%.
For the compound `CC(C)(C)c1ccc(-c2cn(-c3ccc(Br)cc3)c3[n+]2CCCS3)cc1`, the activity in test [1] worked out at 71.9%; in test [2], 55.1%.
With `O=C(N/N=C/c1ccc(Br)s1)c1ccccn1`, the figures for the activity in test [1] and in test [2] were 44.5% and 46.6%, respectively.
`COc1ccc(-n2nc3cc(C)c(NC(C)=O)cc3n2)cc1`: the activity in test [1] was determined as 71.8%; in test [2], 75.7%.
In the case of `O=C(CCl)Nc1ccccc1C(=O)Nc1ccc2c(c1)OCO2`, the activity in test [1] came to 74.1%; in test [2], 73.8%.
The corresponding values for `COc1ccc(C(=O)c2c[nH]c3ccccc23)cc1` are 45.4% and 26.6%.
Consider `Cc1csc(NC(=O)c2cc3c(s2)CCC3)n1`, for which the activity in test [1] is 81.8%; in test [2] it was 86.3%.
`Cc1cc(-c2ccccc2)nc(N/N=C/c2ccccc2)n1`: the activity is 61.6% in test [1] and 50.3% in test [2].
In the same order, the values of `COc1cc(/C=C/c2nc3ccccc3c(=O)[nH]2)ccc1OC(F)F` are 55.6% and 54.7%.
On to `Cc1csc(NC(=S)NC(=O)c2ccccc2)n1`, for which the results for the activity in test [1] and in test [2] were 67.7% and 53.1%, respectively.
Regarding `CN1/C(=C/C(=O)c2cccs2)Sc2ccccc21`, the activity was 60% in test [1] and 47% in test [2].
Consider `O=C(Nc1ccc2nc3n(c(=O)c2c1)CCCCC3)c1c(F)ccc([N+](=O)[O-])c1F`, for which the activity in test [1] is 72.9%; in test [2], 52.3%.
In the same order, the values of `COc1ccccc1N1CCN(C2=Nc3cccc4cccc2c34)CC1` are 63.1% and 58.2%.
`Nc1nc(N)c2cc(Sc3ccc(Cl)cc3)ccc2n1`: the activity turned out to be 70.7% in test [1] and 75.5% in test [2].
In the case of `Cc1nc(-c2ccc(C(=O)Nc3ccccc3F)cc2)cs1`, the activity in test [1] amounted to 81.9%; in test [2], 84.3%.
Consider `C(=Cc1c[nH]c2ccccc12)c1ccc2ccccc2n1`, for which the activity in test [1] turned out to be 61.1%; in test [2], 52.8%.
On to `CCCC(=O)OCCNc1cc(Sc2nccn2C)c2nonc2c1[N+](=O)[O-]`, for which the activity came to 35.8% in test [1] and 97.2% in test [2].
Turning to `O=C(C[C@H]1C[C@H](C(=O)N2CCCCC2)[C@@]2(CCc3ccccc3)c3[nH]c4ccc(Cl)cc4c3CCN2C1=O)NCCC1=CCCCC1`, the activity in test [1] is 46.3%; in test [2], 86.7%.
Regarding `O=C(Nc1cccc(O)c1)c1noc2c1CCCCC2`, the activity amounted to 66.2% in test [1] and 61% in test [2].
The corresponding values for `Cc1ccc(C(=O)Nc2nc3c(s2)CCCC3)o1` are 70.4% and 69.2%.
With `Clc1ccc2nc(-c3ccccc3)cn2c1`, the activity in test [1] was found to be 72.7%; in test [2], 74.1%.
`CCOC(=O)/C(=C/c1ccc(OC(F)F)cc1)C1=Nn2c(nnc2-c2ccc(Cl)cc2)SC1`: the activity is 98.8% in test [1] and 97.1% in test [2].
Regarding `CCOc1cccc2cc(-c3nnc(NCc4ccco4)s3)c(=O)oc12`, the activity is -11.9% in test [1] and -7.67% in test [2].
Regarding `CNC[C@@H](CC1CCCCC1)NC[C@H](CC(C)C)NCCc1cccc(C(F)(F)F)c1`, the values for the activity in test [1] and in test [2] were 99.4% and 99.7%, respectively.
The corresponding values for `O=C(CCl)N(CCc1ccccc1)CCc1ccccc1` are 99.4% and 98.2%.
For the compound `CC1(C)N=C(N)N=C(N)N1c1ccc(OCC(=O)N2CCOCC2)c(Cl)c1`, the activity in test [1] is 81.6%; in test [2], 86%.
Regarding `O=c1cc(C(Cl)(Cl)Cl)oc2c1ccc1ccccc12`, the figures for the activity in test [1] and in test [2] were 62.7% and 65.3%, respectively.
The corresponding values for `c1ccc(COc2ncnc3c2ncn3CCCNCC(c2ccccc2)c2ccccc2)cc1` are 18.2% and 41.5%.
`CCOC(=O)c1sc2nc(-c3cccnc3)ccc2c1N`: the activity was 56% in test [1] and 49.2% in test [2].
As to `O=C1C(=C2CCc3ccccc32)Cc2ccccc21`, the activity in test [1] is 41.5%; in test [2], 48.9%.
In the same order, the values of `COc1ccc(C(C(=O)NC2CCCC2)N(C(=O)c2snc(-c3ccc(F)cc3)c2N)c2ccc(F)cc2)cc1` (centres undefined) are 50.3% and 43.5%.
As to `Fc1ccc(-c2nc3n(n2)Cc2ccccc2-3)cc1`, the activity in test [1] was 54%; in test [2], 55.6%.
The corresponding values for `Cc1ccc(C(=O)Nc2ccc(Cl)cc2C)c(Cl)c1` are 56.7% and 39.9%.
As for `COc1cc(NC(=O)c2cc3cccc(OC)c3o2)cc(C(=O)Nc2cccc(C(F)(F)F)c2)c1`, the values for the activity in test [1] and in test [2] were 36.8% and 33.5%, respectively.
On to `COc1ccc(C(C(=O)NC2CCCCC2)N(C(=O)CCl)c2ccc(C)cc2)cc1` (centres undefined), for which the activity was 99.5% in test [1] and 99.3% in test [2].
As to `CC(=C/c1ccccc1)/C=N/NC(=O)c1ccccn1`, the activity in test [1] turned out to be 87.2%; in test [2] it was 85.2%.
